From article PMC4336329 (PLoS ONE, 2015) come the findings set out here.

The structures appear in SMILES notation. Screen size: about 310,000 compounds; about 14,000 (4.5%) showed an effect of 50% or more. Effects have a minus sign here. The entries come from a sample that favours strong results as a whole.
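Also: peak tail current of the secondary pulse compared with the same well before compound.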

For this assay, the target named is human ether-à-go-go-related gene (hERG) potassium channel (human, UniProt Q12809). The assay can be described thus: primary screen, population patch clamp on CHO cells stably expressing hERG; higher = less effect of the substance.
Chain of human ether-à-go-go-related gene (hERG) potassium channel (Q12809 whole entry, looked up): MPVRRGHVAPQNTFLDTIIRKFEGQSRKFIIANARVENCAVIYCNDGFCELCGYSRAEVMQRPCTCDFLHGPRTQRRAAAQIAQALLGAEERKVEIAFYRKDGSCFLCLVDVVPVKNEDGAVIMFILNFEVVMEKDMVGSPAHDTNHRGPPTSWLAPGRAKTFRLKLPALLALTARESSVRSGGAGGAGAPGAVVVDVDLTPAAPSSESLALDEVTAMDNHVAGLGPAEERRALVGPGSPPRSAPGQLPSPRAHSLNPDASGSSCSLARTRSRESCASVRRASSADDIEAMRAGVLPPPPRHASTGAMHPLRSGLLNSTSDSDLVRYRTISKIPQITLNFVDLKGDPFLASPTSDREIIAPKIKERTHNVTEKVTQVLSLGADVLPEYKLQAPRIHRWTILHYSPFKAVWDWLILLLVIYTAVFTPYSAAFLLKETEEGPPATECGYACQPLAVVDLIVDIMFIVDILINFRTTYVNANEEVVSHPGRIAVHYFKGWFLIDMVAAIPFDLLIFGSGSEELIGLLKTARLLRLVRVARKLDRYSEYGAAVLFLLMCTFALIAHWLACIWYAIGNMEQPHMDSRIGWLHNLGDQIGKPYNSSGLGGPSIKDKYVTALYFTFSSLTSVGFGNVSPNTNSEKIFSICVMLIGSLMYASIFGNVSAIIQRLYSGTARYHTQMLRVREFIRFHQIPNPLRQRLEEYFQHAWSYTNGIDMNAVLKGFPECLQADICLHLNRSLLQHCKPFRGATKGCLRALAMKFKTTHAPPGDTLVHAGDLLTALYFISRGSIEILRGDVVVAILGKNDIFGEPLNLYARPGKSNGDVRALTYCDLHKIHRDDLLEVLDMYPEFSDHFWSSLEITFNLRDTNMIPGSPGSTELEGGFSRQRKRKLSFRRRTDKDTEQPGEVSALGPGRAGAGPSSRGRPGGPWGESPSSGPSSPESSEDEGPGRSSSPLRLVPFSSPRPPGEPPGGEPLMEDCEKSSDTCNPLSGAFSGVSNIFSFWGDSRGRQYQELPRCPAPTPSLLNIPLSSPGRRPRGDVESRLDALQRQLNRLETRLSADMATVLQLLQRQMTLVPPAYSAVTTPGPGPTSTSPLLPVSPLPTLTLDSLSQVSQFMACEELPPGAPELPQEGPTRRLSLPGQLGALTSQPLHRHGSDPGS
As to `Cc1cccc(C(=O)NCCNC(=O)c2cccnc2)c1`, the “hERG current change (%, negative = inhibition) at 10uM” value is 18.6%. Take `COc1ccc(C)cc1Nc1n[n+](-c2ccccc2)c(-c2ccc(NC(C)=O)cc2)s1.[Cl-]`: the “hERG current change (%, negative = inhibition) at 10uM” value is 12.8%. In the case of `Cc1ccc(NC(=O)[C@H](Cc2ccccc2)NC(=O)C2CCNCC2)cc1`, the “hERG current change (%, negative = inhibition) at 10uM” value is on record as 5.64%. As to `CCCN(CCO)Cc1cccc(Br)c1`, the “hERG current change (%, negative = inhibition) at 10uM” value is -0.752%.

Regarding `Cc1cc(C)cc(OCC(=O)Nc2ccccc2N2CCCCC2)c1`, the “hERG current change (%, negative = inhibition) at 10uM” value came to -0.491%.

For `COc1ccccc1N(Cc1ccccc1)S(=O)(=O)c1cccc(C(=O)O)c1`, the “hERG current change (%, negative = inhibition) at 10uM” value turned out to be 10.9%. Turning to `CCN(CC)CCn1c(NC(=O)c2ccc(C(F)(F)F)cc2)nc2ccccc21`, the “hERG current change (%, negative = inhibition) at 10uM” value is on record as -25.7%. The same measure for `O=C(c1ccc(-c2cccc(C(F)(F)F)c2)o1)N1CCOCC1`: -21.8%; for `CCCCn1c(N)c(N(CCOC)C(=O)CSCC(=O)Nc2cccc(C)c2)c(=O)[nH]c1=O`: 11.5%. With `COC(=O)c1cc2c(s1)-c1ccccc1OC2`, the “hERG current change (%, negative = inhibition) at 10uM” value amounted to 0.157%. The result for `CCN(CC)CCSc1nc(O)c(Cc2ccccc2)c(=O)n1-c1ccccc1.Cl` reads 15.8%; that for `Cc1ccc(C(=O)Nc2ccccc2C(=O)O)cc1S(=O)(=O)NCc1ccccc1`, 9.8%. The result for `O=C(NCCCc1ccccc1)C1CCN(c2nnc(-n3cccc3)s2)CC1` reads -27%; that for `Cc1ccc(NC(=S)N2CCC(O)CC2)c(C)c1`, 16.3%; that for `CCOc1cc(CNc2nn[nH]n2)ccc1OCC(=O)NC(C)(C)C`, 13.2%. The same measure for `CCOC(=O)C1=C(C)NC(C)=C(C(=O)OCC)C1c1cn(-c2ccccc2)nc1-c1ccco1`: -1.05%; for `COc1ccc(CNc2ncc(-c3ccc(F)cc3)n2C)c2ccccc12.O=C(O)C(=O)O`: -35.1%; for `Cc1ccc(C(=O)N/C(=C\c2ccco2)C(=O)NCc2cccnc2)cc1`: -65.2%.

Take `COc1ccc(/C=N/N2C(=O)C3C4C=CC(C4)C3C2=O)cc1[N+](=O)[O-]` (centres unmarked): the “hERG current change (%, negative = inhibition) at 10uM” value is given as -6.14%. The result for `COc1ccccc1N1CCN(C(=O)CN2C(=O)c3cccc4cccc(c34)C2=O)CC1` reads 16.9%; that for `CCOC(=O)N1CCC(N2C(=O)c3ccccc3C2Nc2cc(OC)c(OC)c(OC)c2)CC1` (centres unmarked), -17.8%. As for `CCc1cc2c(=O)n(Cc3ccco3)c(SCC(=O)N(C)C3CCS(=O)(=O)C3)nc2s1` (centres unmarked), the “hERG current change (%, negative = inhibition) at 10uM” value is listed as -79.1%. For `COC(=O)C1=C(C(=O)OC)[C@@H]2N(Cc3ccccc3)c3ccccc3[C@@]23C[C@@H](C(=O)OC)N(C(=O)NC2CCCCC2)C3=N1`, the “hERG current change (%, negative = inhibition) at 10uM” value is recorded as -12.1%. In the case of `CC(=O)Nc1ccc(NC(=O)C(C)Sc2n[nH]c(=O)n2Cc2ccccc2)cc1` (centres unmarked), the “hERG current change (%, negative = inhibition) at 10uM” value came to 16%. For the compound `COc1ccc(/C=N/NC(=O)c2ccc(Cn3cc([N+](=O)[O-])cn3)o2)cc1O`, the “hERG current change (%, negative = inhibition) at 10uM” value is reported as 15.8%.

In the case of `CC(=O)c1cccc(NC(=O)CSc2ccc(-c3ccco3)nn2)c1`, the “hERG current change (%, negative = inhibition) at 10uM” value is recorded as 1.79%. The same measure for `CC1CCN(C(=O)c2cc3ccccc3c(=O)o2)CC1`: 5.74%; for `CCCn1c(=NC(=O)c2ccco2)c(C(=O)OCC)cc2c(=O)n3ccccc3nc21`: -66.7%.

Regarding `CC(NCc1cccc(OCc2ccccc2)c1)C(O)c1ccccc1.Cl` (centres unmarked), the “hERG current change (%, negative = inhibition) at 10uM” value was -50.9%.

Regarding `COc1ccc2nc(N(CCN(C)C)C(=O)c3ccc(C(=O)c4ccccc4)cc3)sc2c1.Cl`, the “hERG current change (%, negative = inhibition) at 10uM” value is on record as -39.2%. The same measure for `CC(OC(=O)CCc1nc2ccccc2[nH]c1=O)c1ccccc1` (centres unmarked): -5.1%; for `O=C(Nc1cccc(C(F)(F)F)c1)c1cccnc1N1CCCC1`: 13.2%; for `COc1ccc(C(CNC(=O)c2cc3ccccc3o2)N2CCCC2)cc1` (centres unmarked): -38.6%. The result for `CSc1nnc(-c2ccc(S(=O)(=O)N3CCOCC3)cc2)n1C` reads -25%. Regarding `COC(=O)c1ccc2c(=O)n(CCN3CCOCC3)c(SCC(=O)NCc3ccccc3)nc2c1`, the “hERG current change (%, negative = inhibition) at 10uM” value amounted to -46.1%. Consider `CCOC(=O)C1(CCCc2ccccc2)CCN(C(=O)c2cnn(CC)c2)CC1`, for which the “hERG current change (%, negative = inhibition) at 10uM” value is recorded as -64.2%.

Regarding `Clc1ccc(-c2noc(CN3CCOCC3)n2)cc1`, the “hERG current change (%, negative = inhibition) at 10uM” value was 4.83%. Regarding `COc1ccc(CCNC(=O)c2nnn(CC(=O)Nc3ccccc3C)c2N)cc1OC`, the “hERG current change (%, negative = inhibition) at 10uM” value is 16.3%.

As for `CCN(CC(=O)NCc1cccs1)C(=O)/C=C/c1cccc(Br)c1`, the “hERG current change (%, negative = inhibition) at 10uM” value is listed as -66.8%. The result for `Oc1cccc(/C=N/c2c(-c3ccco3)nc3ccccn23)c1` reads 6.9%; that for `COc1ccc(CC(=O)Nc2c(C(=O)N3CCN(c4ccccc4OC)CC3)oc3ccccc23)cc1OC`, -24.4%. The result for `CCOc1ccc(Nc2cc(C)nc(N3CCOCC3)n2)cc1` reads 0.875%. As to `O=C(COc1ccccc1Cl)N1CCN(c2ccc(F)cc2)CC1`, the “hERG current change (%, negative = inhibition) at 10uM” value is -6.04%. The result for `O=C(NCCc1c[nH]c2ccccc12)OCCSS(=O)(=O)[O-].[Na+]` reads 9.49%.
